Assay results: paper PMC5540273 (PLoS ONE, 2017)

Experiments:
Details in all cases: concentration: 1 μM,replicates: in singlicate; n = 1
[1] = system: T1, RSK4(Kin.Dom.1-N-terminal)
T1 construct: gene RPS6KA6

[2] = system: T2, RSK4(Kin.Dom.2-C-terminal)
T2 construct: gene RPS6KA6

S6K1 = system: S6K1
SBK1 = system: SBK1
SGK2 = system: SGK2
SGK3 = system: SGK3
SGK = system: SGK
SIK2 = system: SIK2
SIK = system: SIK
SLK = system: SLK
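Also: KINOMEscan kinase panel screen.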

Compound | %Inh [1] [%] | %Inh [2] [%] | %Inh (S6K1) [%] | %Inh (SBK1) [%] | %Inh (SGK2) [%] | %Inh (SGK3) [%] | %Inh (SGK) [%] | %Inh (SIK2) [%] | %Inh (SIK) [%] | %Inh (SLK) [%]
Cn1ccc2ncnc(Oc3ccc(NC(=O)Nc4cc(C(C)(C)C)on4)c(Cl)c3)c21 | 26 | 18 | 6 | 13 | 24 | 0 | 10 | 4 | 11 | 97.7
Cn1ccc2ncnc(Oc3ccc(NC(=O)Nc4cccc(C(F)(F)F)c4)c(F)c3)c21 | 0 | 2 | 22 | 0 | 0 | 2 | 0 | 3 | 28 | 54
COc1cccc(C2=C(Nc3cccc(Cl)c3)C(=O)NC2=O)c1 [SB-341556] | 43 | 76 | 23 | 19 | 0 | 9 | 3 | 99.9 | 0 | 92.2
CS(=O)(=O)c1cccc(CNc2nc(Nc3ccc4c(c3)[C@@H]3C[C@@H]4CNC3=O)ncc2C(F)(F)F)c1 | 73 | 5 | 0 | 81 | 0 | 25 | 43 | 47 | 45 | 98.2
O=C(Nc1ccccc1)c1cccc(Oc2ccc3nccn3n2)c1 | 5 | 0 | 0 | 5 | 18 | 17 | 0 | 0 | 0 | 9
CCCC(=O)Nc1n[nH]c2ncccc12 [SB-601436] | 0 | 0 | 0 | 2 | 17 | 10 | 7 | 0 | 0 | 0
FC(F)(F)c1cc(Br)cc(Nc2nccc(-c3cnn4ncccc34)n2)c1 [GW810578] | 13 | 0 | 4 | 0 | 0 | 17 | 2 | 0 | 14 | 13
Cc1n[nH]c2cc(Nc3ccnc(Nc4cccc(CN5CCOCC5)c4)n3)ccc12 [GW682569] | 19 | 16 | 0 | 0 | 0 | 17 | 0 | 33 | 46 | 0
Cc1ccc(C(=O)Nc2ccc(Oc3ccc4nc(NC(=O)C5CC5)cn4c3)c(F)c2)c(=O)n1-c1ccccc1 | 0 | 0 | 9 | 0 | 0 | 0 | 0 | 19 | 94.9 | 79
CC(=O)c1c(-c2ccncc2)[nH]c(-c2ccncc2)c1C [GW493036] | 0 | 4 | 6 | 10 | 11 | 9 | 0 | 0 | 0 | 0
O=C(Nc1n[nH]c2cc(-c3ccco3)ccc12)C1CC1 [SB-737447] | 26 | 10 | 4 | 23 | 30 | 34 | 47 | 0 | 0 | 13
CC(=O)Nc1nc2cnc(Nc3cc(NC(=O)c4cccc(CC(C)(C)C#N)c4)ccc3C)nc2s1 | 25 | 0 | 0 | 52 | 0 | 0 | 4 | 0 | 24 | 1
OCCn1cc(-c2cnc3nnn(Cc4ccc5ncccc5c4)c3n2)cn1 | 0 | 1 | 0 | 0 | 0 | 15 | 0 | 0 | 0 | 0
Cn1ccc2ncnc(Oc3ccc(NC(=O)Nc4cccc(C(F)(F)F)c4)c(Cl)c3)c21 | 0 | 41 | 2 | 0 | 0 | 0 | 0 | 9 | 10 | 63
Cc1ccc(Nc2ccnc(Nc3ccc4c(c3)CS(=O)(=O)C4)n2)cc1O.Cl [GW579362] | 0 | 35 | 1 | 55 | 0 | 9 | 0 | 60 | 58 | 99.2
O=C(NCC1CC1)c1ccc(-c2cc(C(=O)NC3CC3)ccc2F)cc1 [GW810445] | 0 | 0 | 0 | 4 | 0 | 0 | 7 | 0 | 2 | 0
